In the supplement of paper PMC10849652:
The full data set covers some 7,900 targets. This sample favours those with a hit. About 0.6% of all pairs of compound and target were hits.

compound: CCn1cc(-c2ccnc3[nH]c(-c4cccc(CN(C)C)c4)cc23)c(-c2ccc(NC(=O)N(C)C)cc2)n1; test: log2 fold change, soluble protein after heating vs DMSO (PISA); higher = thermal stabilisation; K562 cells, 10 uM, 30 min; active = over 0.2 and 3.5 SD of the protein, either way, in both replicates (recomputed)
In short: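 K562 cells at 2×10^6 cells/mL were treated with 10 μM compound for 30 min. Aliquots were heated for 3 min across 48°C-58°C, pooled, and extracted in PBS with 0.5% NP-40 at 4°C; soluble protein was the supernatant after 21,000xg for 90 min. Soluble protein was quantified by TMTpro 16plex LC-MS/MS with channel sums equalised, and reported as log2 fold change in thermal stability against DMSO controls, with values from duplicates.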

Sequence of UniProt Q86VI4 (Q86VI4 whole entry, looked up): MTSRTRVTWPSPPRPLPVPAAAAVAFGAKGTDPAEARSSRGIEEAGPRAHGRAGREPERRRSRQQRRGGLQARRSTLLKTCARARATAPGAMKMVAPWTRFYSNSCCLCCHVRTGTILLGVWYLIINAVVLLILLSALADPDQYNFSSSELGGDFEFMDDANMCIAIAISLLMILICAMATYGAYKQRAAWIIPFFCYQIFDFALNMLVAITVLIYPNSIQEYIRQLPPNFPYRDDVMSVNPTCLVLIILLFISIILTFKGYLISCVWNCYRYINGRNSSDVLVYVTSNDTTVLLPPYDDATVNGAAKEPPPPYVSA
Sequence of UniProt Q14680 (Q14680 whole entry, looked up): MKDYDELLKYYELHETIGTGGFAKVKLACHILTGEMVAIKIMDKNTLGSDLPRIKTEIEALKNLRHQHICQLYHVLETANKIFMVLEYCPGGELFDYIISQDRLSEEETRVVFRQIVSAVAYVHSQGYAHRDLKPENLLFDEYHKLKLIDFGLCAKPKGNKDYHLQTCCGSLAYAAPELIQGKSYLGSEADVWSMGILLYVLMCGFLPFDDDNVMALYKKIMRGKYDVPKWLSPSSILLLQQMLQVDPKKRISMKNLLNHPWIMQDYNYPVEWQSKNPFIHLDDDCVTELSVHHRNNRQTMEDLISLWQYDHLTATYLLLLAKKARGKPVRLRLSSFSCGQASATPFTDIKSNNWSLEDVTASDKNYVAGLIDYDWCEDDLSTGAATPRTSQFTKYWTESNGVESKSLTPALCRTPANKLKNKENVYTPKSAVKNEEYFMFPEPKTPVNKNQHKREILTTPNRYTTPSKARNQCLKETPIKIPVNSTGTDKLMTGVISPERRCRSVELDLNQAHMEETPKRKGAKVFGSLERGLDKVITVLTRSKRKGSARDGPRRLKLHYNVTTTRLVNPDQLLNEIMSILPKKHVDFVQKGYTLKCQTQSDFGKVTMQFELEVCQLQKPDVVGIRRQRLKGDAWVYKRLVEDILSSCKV
Sequence of UniProt O60291 (O60291 whole entry, looked up): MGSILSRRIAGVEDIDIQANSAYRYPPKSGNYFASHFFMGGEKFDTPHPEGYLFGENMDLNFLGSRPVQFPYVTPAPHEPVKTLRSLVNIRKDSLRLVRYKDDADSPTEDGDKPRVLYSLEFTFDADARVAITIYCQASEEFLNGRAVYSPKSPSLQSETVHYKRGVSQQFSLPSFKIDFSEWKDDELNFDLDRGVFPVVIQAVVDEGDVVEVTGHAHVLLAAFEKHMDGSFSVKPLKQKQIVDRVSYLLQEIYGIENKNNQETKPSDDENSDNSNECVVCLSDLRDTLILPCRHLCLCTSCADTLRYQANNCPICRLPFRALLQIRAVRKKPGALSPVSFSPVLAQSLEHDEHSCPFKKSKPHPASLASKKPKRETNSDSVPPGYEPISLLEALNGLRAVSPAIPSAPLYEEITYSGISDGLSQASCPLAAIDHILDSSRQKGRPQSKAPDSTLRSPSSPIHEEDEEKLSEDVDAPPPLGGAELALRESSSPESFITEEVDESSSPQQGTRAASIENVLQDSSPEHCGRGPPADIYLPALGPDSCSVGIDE
Sequence of UniProt Q13164 (Q13164 whole entry, looked up): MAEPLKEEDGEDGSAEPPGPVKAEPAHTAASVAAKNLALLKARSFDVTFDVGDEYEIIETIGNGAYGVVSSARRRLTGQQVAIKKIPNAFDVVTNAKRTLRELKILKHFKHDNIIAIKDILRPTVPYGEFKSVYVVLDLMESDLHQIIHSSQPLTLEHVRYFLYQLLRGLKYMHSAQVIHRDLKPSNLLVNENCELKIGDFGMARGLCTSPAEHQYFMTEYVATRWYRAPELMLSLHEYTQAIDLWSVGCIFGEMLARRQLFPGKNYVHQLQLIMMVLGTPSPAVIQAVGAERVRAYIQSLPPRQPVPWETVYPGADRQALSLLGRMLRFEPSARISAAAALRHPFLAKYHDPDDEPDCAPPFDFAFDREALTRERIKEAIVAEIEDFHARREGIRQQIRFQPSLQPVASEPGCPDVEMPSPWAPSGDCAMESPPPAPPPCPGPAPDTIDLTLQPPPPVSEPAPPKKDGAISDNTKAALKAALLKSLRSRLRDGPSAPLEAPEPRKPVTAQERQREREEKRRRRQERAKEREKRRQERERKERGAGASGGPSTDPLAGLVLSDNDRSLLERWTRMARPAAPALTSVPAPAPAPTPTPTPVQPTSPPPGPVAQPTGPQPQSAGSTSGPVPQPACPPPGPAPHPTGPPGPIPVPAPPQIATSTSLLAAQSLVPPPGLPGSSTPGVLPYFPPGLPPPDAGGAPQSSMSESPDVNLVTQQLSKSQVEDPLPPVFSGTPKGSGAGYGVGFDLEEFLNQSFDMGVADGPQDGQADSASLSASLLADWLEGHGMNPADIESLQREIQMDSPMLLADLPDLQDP
Sequence of UniProt Q9BQD3 (Q9BQD3 whole entry, looked up): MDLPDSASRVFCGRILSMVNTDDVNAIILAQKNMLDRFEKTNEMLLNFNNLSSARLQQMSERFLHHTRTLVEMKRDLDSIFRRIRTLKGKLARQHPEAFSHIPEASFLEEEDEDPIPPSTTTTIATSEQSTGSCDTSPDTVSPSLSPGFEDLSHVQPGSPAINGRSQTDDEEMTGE
Sequence of UniProt Q8NHS3 (Q8NHS3 whole entry, looked up): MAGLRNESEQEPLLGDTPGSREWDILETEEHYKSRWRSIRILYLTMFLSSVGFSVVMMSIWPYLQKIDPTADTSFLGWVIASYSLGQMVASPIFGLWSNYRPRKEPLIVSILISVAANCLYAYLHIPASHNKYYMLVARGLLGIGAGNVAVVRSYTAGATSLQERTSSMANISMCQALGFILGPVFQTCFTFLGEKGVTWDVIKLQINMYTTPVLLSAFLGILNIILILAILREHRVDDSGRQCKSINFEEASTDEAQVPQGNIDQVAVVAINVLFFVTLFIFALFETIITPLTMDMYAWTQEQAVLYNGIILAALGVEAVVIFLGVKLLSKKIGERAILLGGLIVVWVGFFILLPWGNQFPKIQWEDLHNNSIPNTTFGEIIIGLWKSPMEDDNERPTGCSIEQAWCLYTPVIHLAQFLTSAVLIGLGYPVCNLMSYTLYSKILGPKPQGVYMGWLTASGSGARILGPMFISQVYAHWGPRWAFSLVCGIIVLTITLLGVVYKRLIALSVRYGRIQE
Sequence of UniProt O00214 (O00214 whole entry, looked up): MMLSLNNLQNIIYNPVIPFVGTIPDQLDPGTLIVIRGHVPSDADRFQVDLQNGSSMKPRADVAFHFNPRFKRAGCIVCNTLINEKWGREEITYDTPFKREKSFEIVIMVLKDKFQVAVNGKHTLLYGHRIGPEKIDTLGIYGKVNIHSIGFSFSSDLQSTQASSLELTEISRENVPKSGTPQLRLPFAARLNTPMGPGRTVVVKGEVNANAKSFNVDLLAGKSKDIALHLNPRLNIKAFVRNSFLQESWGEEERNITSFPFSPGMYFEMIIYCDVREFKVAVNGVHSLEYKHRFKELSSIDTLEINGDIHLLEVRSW
Sequence of UniProt P43361 (P43361 whole entry, looked up): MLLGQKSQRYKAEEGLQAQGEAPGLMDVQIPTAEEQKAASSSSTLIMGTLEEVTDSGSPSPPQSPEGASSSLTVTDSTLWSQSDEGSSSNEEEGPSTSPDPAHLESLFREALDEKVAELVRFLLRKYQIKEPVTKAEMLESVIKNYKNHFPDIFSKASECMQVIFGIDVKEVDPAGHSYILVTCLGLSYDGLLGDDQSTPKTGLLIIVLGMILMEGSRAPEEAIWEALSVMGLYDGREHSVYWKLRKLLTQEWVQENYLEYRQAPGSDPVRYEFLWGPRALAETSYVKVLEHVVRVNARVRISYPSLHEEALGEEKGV
Sequence of UniProt Q8TDD5 (Q8TDD5 whole entry, looked up): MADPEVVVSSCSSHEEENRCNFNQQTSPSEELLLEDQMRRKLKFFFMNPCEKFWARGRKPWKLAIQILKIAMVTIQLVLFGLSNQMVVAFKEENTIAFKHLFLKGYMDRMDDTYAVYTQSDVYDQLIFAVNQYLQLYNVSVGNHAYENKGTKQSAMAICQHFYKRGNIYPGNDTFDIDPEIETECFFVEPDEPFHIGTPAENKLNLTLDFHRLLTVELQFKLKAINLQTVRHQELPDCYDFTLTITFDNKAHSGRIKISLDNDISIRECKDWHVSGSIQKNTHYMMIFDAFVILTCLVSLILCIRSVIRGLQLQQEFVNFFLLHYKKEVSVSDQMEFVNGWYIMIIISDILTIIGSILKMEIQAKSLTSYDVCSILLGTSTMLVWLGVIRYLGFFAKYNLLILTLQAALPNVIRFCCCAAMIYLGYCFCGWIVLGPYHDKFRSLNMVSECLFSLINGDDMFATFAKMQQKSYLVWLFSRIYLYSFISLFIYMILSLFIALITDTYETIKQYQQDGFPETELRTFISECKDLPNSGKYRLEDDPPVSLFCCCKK
Sequence of UniProt Q2M2Z5 (Q2M2Z5 whole entry, looked up): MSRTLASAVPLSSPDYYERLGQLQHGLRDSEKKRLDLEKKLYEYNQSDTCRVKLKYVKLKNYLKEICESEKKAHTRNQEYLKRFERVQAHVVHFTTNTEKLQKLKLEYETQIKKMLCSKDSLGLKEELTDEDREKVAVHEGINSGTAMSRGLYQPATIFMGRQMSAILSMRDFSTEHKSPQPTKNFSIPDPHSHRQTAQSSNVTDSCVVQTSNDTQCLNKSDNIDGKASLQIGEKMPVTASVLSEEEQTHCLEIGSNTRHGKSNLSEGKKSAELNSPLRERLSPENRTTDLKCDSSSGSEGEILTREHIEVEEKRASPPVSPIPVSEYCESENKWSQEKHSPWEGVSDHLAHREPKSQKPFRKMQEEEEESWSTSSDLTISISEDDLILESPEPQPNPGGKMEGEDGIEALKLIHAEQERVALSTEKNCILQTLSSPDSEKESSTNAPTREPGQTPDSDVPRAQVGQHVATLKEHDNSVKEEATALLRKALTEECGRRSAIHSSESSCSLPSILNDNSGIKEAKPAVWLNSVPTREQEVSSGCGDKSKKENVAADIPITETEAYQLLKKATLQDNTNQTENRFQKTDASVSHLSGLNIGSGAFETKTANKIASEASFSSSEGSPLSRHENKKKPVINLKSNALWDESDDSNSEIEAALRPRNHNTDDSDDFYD

log2 fold change, inactive:
KXD1 (UniProt Q9BQD3) 0.041
MAPK11 (UniProt Q15759) 0.025
LRRFIP1 isoform 4 (UniProt Q32MZ4) 0.212
IKZF1 (UniProt R9R4D9) -0.247
LGALS8 isoform 2 (UniProt O00214) -0.121
MBLAC1 (UniProt A4D2B0) -0.01
KIZ (UniProt Q2M2Z5) -0.202
LAPTM4B (UniProt Q86VI4) 0.216
LEPROT (UniProt O15243) 0.075
LAMP2 isoform 2 (UniProt P13473) -0.01
MFSD12 isoform 3 (UniProt Q6NUT3) -0.006
MAPK7 (UniProt Q13164) -0.049
MAGEA8 (UniProt P43361) 0.252
KMT5A (UniProt Q9NQR1) 0.091
MFSD8 (UniProt Q8NHS3) -0.012
MELK (UniProt Q14680) -0.114
MCOLN3 (UniProt Q8TDD5) 0.027
MGRN1 isoform 2 (UniProt O60291) -0.072
